Pf Dd2 growth = Plasmodium falciparum Dd2 growth inhibition | 4.3% of 120,000 active | P. falciparum Dd2 growth, SYBR Green, 72 h | Potency, µM (doses to about 28.9 µM), inactives show top-dose activity, negative = inhibition, usual class: inhibitors; active = well fitted inhibition curve with a large enough effect;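 also: plate controls were DMSO vehicle for no effect and reference drug for full effect; nearly all actives have a fitted effect of over 65% in size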
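Infected erythrocytes (Dd2, 0.3% parasitemia, 2.5% hematocrit final) are added to compound in RPMI-1640/Albumax II medium, grown 72 h at 37C in low oxygen, then lysed with saponin/Triton-X containing SYBR Green and read by fluorescence.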
* hit, by the source's call; i = inactive; [ ] = dose if it differs, or a comment. Only a selection was taken, and hits are over-represented in it overall. Potency is read from the fitted curve at half-maximal effect.

SMILES	Pf Dd2 growth
C[C@]1(CO)[C@H]2Cc3sc(-c4ccccc4)nc3[C@@H](CC(=O)N3CCOCC3)[C@]2(C)CC[C@H]1O	i
Cc1ccc(NC(=O)c2nn(C)c3c2CS(=O)(=O)c2ccccc2-3)c(Cl)c1	-1%
O=C(NC1CCCCC1)C1CCN(C(=O)N2CC3CC(C2)[C@H]2CCCC(=O)N2C3)CC1 (stereo partly specified)	i
CCC(=O)N1CCc2cc(Br)cc(S(=O)(=O)N3CCC(C(=O)N(CC)CC)CC3)c21	10µM*
CCc1noc([C@@H]2CC(F)(F)CN2C(=O)c2occc2C)n1	i
Cc1cc(N2CCCCC2)nc2ccc(NC(=O)c3ccc(F)cc3)cc12	i
O=C(CC1CCN(S(=O)(=O)c2ccc3c(c2)CCCC3)C1)NCc1ccccc1 (stereo unspecified)	i
CC(=O)Nc1ccc(N(C(=O)Cn2nnc3ccccc32)C(C(=O)NCc2ccccc2)c2ccc(C)cc2)cc1 (stereo unspecified)	11µM*
COc1cccc(CNC(=O)CN2CCCN(Cc3ccccc3)S2(=O)=O)c1	17%
COc1nc2c(cc1CNC(=O)Cn1ccc(C)n1)C(=O)N(C1CCCC1)C2	-6%
CC(C)CN(CC1CN(C(=O)c2ccccc2Cl)CCO1)C(=O)c1cccc(F)c1 (stereo unspecified)	-29%
Cc1ccc(-c2noc(-c3nc(-c4ccccn4)no3)n2)cc1	-22%
COc1ccc(Cl)cc1-c1nc(C2CC(=O)N(c3ccc(F)cc3)C2)no1 (stereo unspecified)	11µM*
CC(=O)Nc1ccc(-c2nnc3n2CCCC3)cc1	25%
O=C(NC[C@H]1OC[C@@H](NCc2cnc[nH]2)[C@@H]1O)C1CCCC1	14%[44.1 µM]
NC(=O)c1cnc2n1CCN(C(=O)CCNC(=O)c1ccc(F)cc1)C2	10%
CC(C)CCC(=O)N1CCC(N2C(=O)CCC2C(=O)NC(C)C)CC1 (stereo unspecified)	4%
Cc1ccc2oc(=O)c3cnn(CC(=O)N4CCN(c5cccc(C(F)(F)F)c5)CC4)c3c2c1	73%[5.79 µM]
NC(=O)N1CCCC(C(=O)N2CCCN(c3ccc(F)cc3)CC2)C1 (stereo unspecified)	0%
COC[C@@H]1CN(C(=O)c2ccc(OC)cc2OC)C[C@H]1c1ccncc1	-14%
COc1cccc(Cn2c(=O)n(CC3CCC(C(=O)NC(C)C)CC3)c(=O)c3sccc32)c1 (stereo unspecified)	-8%
COc1ccccc1-c1cc(C(=O)NCc2cccnc2)nn2cccc12	-12%
CCN(CC)S(=O)(=O)N(C)CC1CCCN(CCc2ccccc2OC)C1 (stereo unspecified)	2.8µM*
O=C(Cn1nc(-c2ccc(F)cc2)ccc1=O)NC1CCCc2c1[nH]c1ccccc21 (stereo unspecified)	-9%
COc1cc(Br)c(/C=C(\C#N)c2nc3ccccc3[nH]2)cc1OC	-12%
SMILES	Pf Dd2 growth
COc1cc(OC)cc(-c2onc(C)c2C(=O)NCc2cccc(C)c2)c1	i
Cc1cc(-c2nc(C3CCOC3)no2)c2ccccc2n1 (stereo unspecified)	1%
Cc1ccc(F)cc1CN1CCOc2cc([S+](N)(=O)[O-])ccc2C1	-21%[44.1 µM]
COc1ccc(-n2nc(C3CCN(C(=O)c4ccccc4Cl)CC3)[nH]c2=O)cc1	i
COC(=O)c1ccc(OCC2c3cc(OC)c(OC)cc3CCN2C(=O)c2ccccc2C)cc1 (stereo unspecified)	11µM*
COc1ccccc1OCC(=O)NCC1CCCN(Cc2ccc(C)c(C)c2)C1 (stereo unspecified)	-7%
O=C(c1nc2ccccc2[nH]1)N1CCc2c(n(Cc3cccnc3)n(-c3ccccc3)c2=O)C1	i
O[C@]1(c2ccccc2)CCN(Cc2ccco2)C[C@H]1N1CCCC1	0.63µM*
CCN(C(=O)Cn1cnc2onc(-c3ccc(F)cc3)c2c1=O)c1ccc(OC)cc1	11µM*
O=C(NCCc1ccc(Cl)cc1)c1ccc(Nc2nc3ccccc3n3nnnc23)cc1	-27%
COCCN1C(=O)[C@H]2CN(Cc3cccc(C#N)c3)C[C@H]2C1=O	-6%
O=C(c1nc(-c2ccc(Cl)nc2)c2cnccn12)N1CCCC1	9%
CC(C)Oc1cccc(-c2n[nH]c3c2CC(=O)N(Cc2ccccn2)C3)c1	-2%[44.1 µM]
COc1cccc(N2C(=O)NC(=NC3CCCC3)C23CCN(Cc2cccn2C)C3)c1 (stereo unspecified)	10µM*
COc1ccc(-c2cc(C(=O)Oc3ccc(C)cc3)c3cc(C)ccc3n2)cc1	i
COCCNC(=O)[C@H]1C[C@H](Oc2cccnc2)CN1C(=O)c1cccs1	-14%
CCc1cccc(-n2c(=O)c3cccnc3n2CC(=O)Nc2ccc(F)c(C)c2)c1	1.3µM*
Cc1cc(NC(=O)Nc2nnc(N(C)C3CCCCC3)s2)ccc1Br	-23%[5.79 µM]
COc1ccc(C(=O)N2CCC(n3cc(-c4nc(-c5ccccc5)no4)nn3)CC2)cc1	1.3µM*
O=C(c1cccc(Cl)c1)N1CCC(c2nn(-c3ccccc3)c(=O)[nH]2)CC1	i
CCCc1noc(-c2ccn3c(CNC(=O)c4cccnc4)nnc3c2)n1	-25%
COc1ccc(NC(=O)c2sc3nc4c(cc3c2N)CN(Cc2ccccc2)CC4)cc1	i
Cc1ccc(S(=O)(=O)Nc2ccc(C)n(CC(=O)O)c2=O)cc1	18%
c1cc(-c2cc(-c3ccc4cn[nH]c4c3)cn3cncc23)ccn1	-2%[44.1 µM]
CN(C)c1nc2c(c(=O)[nH]1)CCN(Cc1ccccc1Br)CC2	1.1µM*
SMILES	Pf Dd2 growth
COc1ccccc1CNC(=O)CCC1CCCN(S(=O)(=O)c2ccccc2F)C1 (stereo unspecified)	i
O=C(NCc1ccco1)C1CC(c2ccccc2)CN(C(=O)c2ccc(F)cc2)C1 (stereo unspecified)	-7%
COc1ccc(C(=O)N2CCCCCNC(=O)[C@@H]3CCCC[C@@H]32)c(OC)c1	-2%
O=C(Nc1cc(F)ccc1F)N1CCCC(Cn2c(C3CC3)nc3cccnc32)C1 (stereo unspecified)	-3%
COc1ccc(C2(C(=O)N3CCCC(Cc4nc(C5CCOCC5)no4)C3)CC2)cc1 (stereo unspecified)	8%
CCn1c2c(c(=O)n3ncc(C(=O)N4CCN(c5ccc(C(C)=O)cc5)CC4)c13)CN(Cc1ccc(OC)cc1)CC2	10µM*
CC(=O)C1=C(c2cccc([N+](=O)[O-])c2)N(C(C)=O)n2c(nnc2-c2ccc(C)cc2)S1	15%
CCNC(=O)N(C1CC1)C1CCOC2(CCN(C(=O)CCc3ccccc3)CC2)C1 (stereo unspecified)	-11%
Cc1ccc(C2(C(=O)N[C@@H]3COCC[C@@H]3OCc3ccccc3)CC2)cc1	-9%
COc1ccc(-c2c(C)c3ccc(O)c(CN4CCCCC4C)c3oc2=O)cc1OC (stereo unspecified)	11µM*
O=C(c1ccc(Cn2ccnc2)o1)N1CCCCCC1c1nnc(-c2ccccc2)o1 (stereo unspecified)	i
O=C(NCc1cc2n(n1)CCNC2)C(c1ccccc1)C1CCCC1 (stereo unspecified)	-30%
COC(=O)Cn1c(SCCOc2ccccc2Cl)nc2ccccc21	22%
Cc1cccc(C(=O)N2C[C@@H](CO)[C@H](c3ccccn3)C2)n1	24%
Cc1noc2c(NCCCn3ccnc3)cc(-c3ccc(Cl)cc3)nc12	4.5µM*

High-throughput results from PubChem BioAssay.
